# Assay results as given in PubChem BioAssay (EPA / NIEHS).
# Records with an inconclusive call do not appear. The source made the active and inactive calls. How the source made its calls, unless noted: active means hit-call score of the fitted dose curve at least 0.9, where 1 is the maximum; inconclusive means response in the unintended direction; inactive means score below 0.9.
# Columns and labels:
# [1] = read-out: xenobiotic metabolism (CYP1A2), CYP1A2 (gene 1544); experiment: CLD_CYP1A2_6hr: CellzDirect (CLD) Gene Expression Assay for xenobiotic metabolism (CYP1A2) at 6 hours (AID 2283663);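 on AC50: potency is for induction meaning a rise in mRNA above DMSO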
# Method in brief: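 Primary human hepatocytes from two donor preparations, dosed daily with multiple concentrations in 0.2% DMSO and harvested at 6 h. CYP1A2 mRNA induction measured by chemiluminescent qNPA, gain of signal fitted against DMSO; cytotoxicity flagged morphologically.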
# [2] = Tanguay_ZF_120hpf_TR_legacy: (Legacy) Oregon State University Tanguay Lab 120 Hour Post-fertilization zebrafish Assay for Touch Response (AID 2283667)
# Method in brief: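 Tropical 5D wild-type zebrafish embryos were exposed statically in sealed, foil-covered plates at 28C until 120 hpf, with 0.64% (vol/vol) final DMSO. Touch response was scored as present or absent; embryos that died were not scored.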
# [3] = CLD_ACTIN_24hr: CellzDirect (CLD) Gene Expression Assay for Baseline Control (Actin) at 24 hours (AID 2283670)
# Method in brief: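 Primary human hepatocytes dosed over multiple concentrations with 0.2% DMSO vehicle; actin mRNA measured at 24 h by qNPA chemiluminescence. Background control endpoint, fitted as gain of signal versus DMSO.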
# [4] = read-out: glucuronosyltransferase (UGT1A1), UGT1A1 (gene 54658); experiment: CLD_UGT1A1_6hr: CellzDirect (CLD) Gene Expression Assay for glucuronosyltransferase (UGT1A1) at 6 hours (AID 2283672)
# Method in brief: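 Primary human hepatocytes from two donor preparations, dosed with fresh solutions in 0.2% DMSO, harvested at 6 h. UGT1A1 mRNA measured by qNPA chemiluminescence; induction fitted upward versus DMSO.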
# [5] = read-out: Cytochrome P450 2B6 (Homo sapiens) (UniProt P20813); experiment: CLD_CYP2B6_6hr: CellzDirect (CLD) Gene Expression Assay for xenobiotic metabolism (CYP2B6) at 6 hours (AID 2283677);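 further: actives raise CYP2B6 transcript above DMSO baseline so AC50 marks an inducer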
# Method in brief: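 Primary human hepatocytes dosed with chemicals at multiple concentrations, vehicle 0.2% DMSO; CYP2B6 mRNA induction measured 6 h after dosing by quantitative nuclease protection assay with chemiluminescence, gain of signal fitted relative to DMSO.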
# [6] = CCTE_Padilla_ZF_144hpf_TERATOSCORE: (Legacy) CCTE's 144 Hour Post-fertilization zebrafish Assay Teratoscore, Padilla Lab (AID 2283679; active means hit-call score of the fitted dose curve at least 0.9, where 1 is the maximum; inactive means score below 0.9;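 on AC50: zebrafish embryos with chorions exposed by immersion from 6-8 hpf to 5 dpf with daily renewal; teratogenicity score from eye scoring of death hatching and malformations at 144 hpf; higher score means more developmental defects relative to DMSO baseline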)
# Method in brief: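 Larvae scored by eye at 144 hpf for death, hatching and malformations after a day in clean Hanks'. Before that, daily-renewed exposure at 80 uM (0.4% DMSO, 26C) from roughly 6-8 hpf through 5 dpf, 4 embryos per chemical.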
# [7] = read-out: ABC Transporter (ABCB1), ABCB1 (gene 5243); experiment: CLD_ABCB1_24hr: CellzDirect (CLD) Gene Expression Assay for ABC Transporter (ABCB1) at 24 hours (AID 2283684);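 on AC50: potency for increase in ABCB1 mRNA relative to DMSO vehicle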
# Method in brief: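 Primary human hepatocytes, two donor preparations, dosed daily with fresh solutions; vehicle 0.2% DMSO; harvested at 24 h. ABCB1 mRNA measured by quantitative nuclease protection assay (chemiluminescence); morphology-based cytotoxicity annotated.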
# [8] = read-out: ABC Transporter (ABCB11), ABCB11 (gene 8647); experiment: CLD_ABCB11_6hr: CellzDirect (CLD) Gene Expression Assay for ABC Transporter (ABCB11) at 6 hours (AID 2283675);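 further: hits raise ABCB11 mRNA level so AC50 marks induction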
# Method in brief: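 Human primary hepatocytes (two donor preparations) given fresh chemical daily at multiple concentrations, vehicle 0.2% DMSO. ABCB11 mRNA induction measured 6 h after dosing by qNPA chemiluminescence versus DMSO; cytotoxicity annotated from morphology.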
# [9] = CLD_ACTIN_6hr: CellzDirect (CLD) Gene Expression Assay for Baseline Control (Actin) at 6 hours (AID 2283676);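 further: active means increased actin mRNA relative to DMSO vehicle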
# Method in brief: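 Primary human hepatocytes dosed with fresh chemical solutions (vehicle 0.2% DMSO), harvested at 6 h. Actin mRNA quantified by quantitative nuclease protection assay with chemiluminescent read-out, as background control relative to DMSO.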
# [10] = read-out: HMG-CoA synthase (HMGCS2), HMGCS2 (gene 3158); experiment: CLD_HMGCS2_6hr: CellzDirect (CLD) Gene Expression Assay for HMG-CoA synthase (HMGCS2) at 6 hours (AID 2283682);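 further: actives raise HMGCS2 transcript above the 0.2% DMSO vehicle baseline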
# Method in brief: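 Primary human hepatocytes dosed daily with fresh chemical, 0.2% DMSO vehicle; HMGCS2 mRNA measured at 6 h by qNPA chemiluminescence. Gain of signal fitted against DMSO; cytotoxicity flagged from phase-contrast morphology.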
# [11] = read-out: sulfotransferase (SULT2A), SULT2A1 (gene 6822); experiment: CLD_SULT2A_6hr: CellzDirect (CLD) Gene Expression Assay for sulfotransferase (SULT2A) at 6 hours (AID 2283669);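 further: hits raise transcript level above the DMSO vehicle baseline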
# Method in brief: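 Primary human hepatocytes from two donor preparations were dosed daily with chemicals or 0.2% DMSO and harvested at 6 h. Transcript induction read by qNPA chemiluminescence, fitted for gain of signal relative to DMSO; morphology-based cytotoxicity annotated.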
# [12] = read-out: xenobiotic metabolism (CYP1A1), CYP1A1 (gene 1543); experiment: CLD_CYP1A1_24hr: CellzDirect (CLD) Gene Expression Assay for xenobiotic metabolism (CYP1A1) at 24 hours (AID 2283673);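 further: CYP1A1 mRNA level by quantitative nuclease protection with chemiluminescence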
# Method in brief: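 Primary human hepatocytes dosed daily with fresh solutions in 0.2% DMSO vehicle. mRNA measured at 24 h by quantitative nuclease protection assay with chemiluminescence; gain-of-signal fit versus DMSO, with morphology-based cytotoxicity flags.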
# [13] = read-out: Cytochrome P450 3A4 (Homo sapiens) (UniProt P08684); experiment: CLD_CYP3A4_6hr: CellzDirect (CLD) Gene Expression Assay for xenobiotic metabolism (CYP3A4) at 6 hours (AID 2283680)
# Method in brief: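 Primary human hepatocytes (two donor preparations) dosed; CYP3A4 mRNA harvested at 6 h and quantified by qNPA chemiluminescence. Gain of signal fitted against 0.2% DMSO vehicle; cytotoxicity flagged by phase-contrast morphology.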
# [14] = read-out: organic anion transporter (SLCO1B1), SLCO1B1 (gene 10599); experiment: CLD_SLCO1B1_6hr: CellzDirect (CLD) Gene Expression Assay for organic anion transporter (SLCO1B1) at 6 hours (AID 2283668);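 further: active means mRNA induction above DMSO baseline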
# Method in brief: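 Primary human hepatocytes dosed daily with test chemicals (multiple concentrations) in 0.2% DMSO vehicle; harvested at 6 h. SLCO1B1 mRNA quantified by qNPA chemiluminescence, fitted as gain-of-signal versus DMSO; cytotoxicity from phase-contrast morphology flagged alongside.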
# [15] = read-out: xenobiotic metabolism (CYP1A2), CYP1A2 (gene 1544); experiment: CLD_CYP1A2_24hr: CellzDirect (CLD) Gene Expression Assay for xenobiotic metabolism (CYP1A2) at 24 hours (AID 2283683)
# Method in brief: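 Primary human hepatocytes from two donor preparations dosed daily with multiple concentrations of chemical, 0.2% DMSO vehicle. CYP1A2 mRNA at 24 h quantified by qNPA chemiluminescence; gain of signal analyzed relative to DMSO. Cytotoxicity flagged by phase-contrast morphology.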
# [16] = read-out: Cytochrome P450 (CYP24A1_1), CYP24A1 (gene 1591); experiment: LTEA_HepaRG_CYP24A1_1: Life Technologies and Expression Analysis (LTEA) Assay for Cytochrome P450 (CYP24A1_1) using HepaRG (AID 2283671; active means hit-call score of the fitted dose curve at least 0.9, where 1 is the maximum; inactive means score below 0.9); conditions: mRNA level, 48 h; actives raise or lower the signal
# Method in brief: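 HepaRG, 48 h exposure, 8-pt half-log series from 100 uM in 0.5% DMSO, duplicates. Readout: TaqMan qRT-PCR of CYP24A1 mRNA, housekeeping-normalized (ACTB/GAPDH/POLR2A). Bidirectional curve fit vs DMSO baseline.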
# Sequence of Cytochrome P450 3A4 (Homo sapiens) (P08684 whole entry, looked up): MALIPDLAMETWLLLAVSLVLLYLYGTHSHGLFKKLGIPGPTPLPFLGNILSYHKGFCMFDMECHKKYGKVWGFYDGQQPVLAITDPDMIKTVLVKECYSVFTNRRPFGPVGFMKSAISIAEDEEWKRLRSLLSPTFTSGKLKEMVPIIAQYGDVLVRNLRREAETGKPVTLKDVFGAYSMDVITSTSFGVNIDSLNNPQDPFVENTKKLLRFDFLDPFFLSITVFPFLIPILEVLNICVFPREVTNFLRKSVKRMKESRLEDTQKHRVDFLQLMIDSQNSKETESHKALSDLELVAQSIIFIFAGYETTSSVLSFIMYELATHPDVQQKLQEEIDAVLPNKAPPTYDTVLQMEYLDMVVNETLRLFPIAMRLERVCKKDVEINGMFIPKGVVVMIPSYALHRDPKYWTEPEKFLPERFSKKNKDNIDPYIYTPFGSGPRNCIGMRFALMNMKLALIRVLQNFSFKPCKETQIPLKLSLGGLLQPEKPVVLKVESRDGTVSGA
smiles,measurement,setting,value
FC(F)C(F)(F)OCC(Cn1cncn1)c1ccc(Cl)cc1Cl (configuration not stated),AC50,[1],2.45 µM (active)
same,AC50,[2],34.8 µM (active)
same,outcome,[3],inactive
same,outcome,[4],inactive
same,AC50,[5],1.12 µM (active)
same,AC50,[6],57.8 µM (active)
same,outcome,[7],inactive
O=C(O)c1cc(Oc2ccc(C(F)(F)F)cc2Cl)ccc1[N+](=O)[O-],outcome,[2],inactive
same,outcome,[4],inactive
same,outcome,[8],inactive
same,outcome,[9],inactive
same,outcome,[5],inactive
same,outcome,[6],inactive
same,AC50,[10],0.00569 µM (active)
same,outcome,[7],inactive
CN1COCN(Cc2cnc(Cl)s2)C1=N[N+](=O)[O-],outcome,[1],inactive
same,outcome,[11],inactive
same,outcome,[3],inactive
same,outcome,[4],inactive
same,outcome,[12],inactive
same,outcome,[8],inactive
same,outcome,[9],inactive
same,outcome,[6],inactive
same,outcome,[10],inactive
CN(C)NC(=O)CCC(=O)O,outcome,[1],inactive
same,outcome,[2],inactive
same,outcome,[3],inactive
same,outcome,[4],inactive
same,outcome,[8],inactive
same,outcome,[9],inactive
same,outcome,[5],inactive
same,outcome,[6],inactive
same,outcome,[13],inactive
same,outcome,[10],inactive
same,outcome,[7],inactive
CC(=NC#N)N(C)Cc1ccc(Cl)nc1,outcome,[2],inactive
same,outcome,[14],inactive
same,outcome,[11],inactive
same,outcome,[4],inactive
same,outcome,[9],inactive
same,outcome,[5],inactive
same,outcome,[6],inactive
same,outcome,[13],inactive
same,outcome,[7],inactive
CC(Oc1cccc(Cl)c1)C(=O)O (configuration not stated),outcome,[1],inactive
same,outcome,[2],inactive
same,outcome,[3],inactive
same,outcome,[4],inactive
same,outcome,[8],inactive
same,outcome,[9],inactive
same,outcome,[6],inactive
same,outcome,[10],inactive
same,outcome,[15],inactive
same,outcome,[7],inactive
CCc1cnc(C2=NC(C)(C(C)C)C(=O)N2)c(C(=O)O)c1 (configuration not stated),outcome,[2],inactive
same,outcome,[14],inactive
same,outcome,[3],inactive
same,outcome,[4],inactive
same,outcome,[8],inactive
same,outcome,[9],inactive
same,outcome,[6],inactive
same,outcome,[13],inactive
same,outcome,[10],inactive
same,outcome,[7],inactive
CCCCSP(=O)(SCCCC)SCCCC,AC50,[1],2.96 µM (active)
same,outcome,[2],inactive
same,outcome,[4],inactive
same,outcome,[8],inactive
same,outcome,[9],inactive
same,AC50,[5],1.9 µM (active)
same,AC50,[6],0.205 µM (active)
same,outcome,[13],inactive
same,AC50,[15],2.48 µM (active)
same,outcome,[7],inactive
Cc1cc(C2CC2)nc(Nc2ccccc2)n1,AC50,[1],1.99 µM (active)
same,outcome,[4],inactive
same,outcome,[9],inactive
same,AC50,[5],1.58 µM (active)
same,AC50,[6],15.3 µM (active)
same,outcome,[13],inactive
CN(C)C(=O)Nc1cccc(C(F)(F)F)c1,outcome,[1],inactive
same,outcome,[2],inactive
same,outcome,[4],inactive
same,AC50,[12],2.41 µM (active)
same,outcome,[9],inactive
same,outcome,[5],inactive
same,outcome,[6],inactive
same,outcome,[13],inactive
same,outcome,[10],inactive
same,AC50,[15],3.66 µM (active)
same,outcome,[7],inactive
CCCCN(CC)c1c([N+](=O)[O-])cc(C(F)(F)F)cc1[N+](=O)[O-],outcome,[1],inactive
same,outcome,[2],inactive
same,outcome,[16],inactive
same,outcome,[4],inactive
same,outcome,[9],inactive
same,AC50,[5],2.13 µM (active)
same,AC50,[6],5.08 µM (active)
same,outcome,[13],inactive
same,outcome,[7],inactive
CNc1cnn(-c2cccc(C(F)(F)F)c2)c(=O)c1Cl,AC50,[1],38.7 µM (active)
same,outcome,[2],inactive
same,outcome,[4],inactive
same,AC50,[12],5.85 µM (active)
same,outcome,[8],inactive
same,outcome,[9],inactive
same,AC50,[5],8.33 µM (active)
same,outcome,[6],inactive
same,outcome,[13],inactive
same,outcome,[7],inactive
CSc1nnc(C(C)(C)C)c(=O)n1N,outcome,[1],inactive
same,outcome,[14],inactive
same,outcome,[3],inactive
same,outcome,[4],inactive
same,outcome,[9],inactive
same,AC50,[5],10.9 µM (active)
same,outcome,[6],inactive
same,outcome,[13],inactive
same,outcome,[10],inactive
same,AC50,[15],20 µM (active)
same,outcome,[7],inactive
O=[N+]([O-])c1cc(C(F)(F)F)c(Cl)c([N+](=O)[O-])c1Nc1ncc(C(F)(F)F)cc1Cl,outcome,[2],inactive
same,outcome,[14],inactive
same,outcome,[8],inactive
same,outcome,[5],inactive
same,AC50,[6],0.994 µM (active)
same,outcome,[13],inactive
same,outcome,[10],inactive
same,AC50,[15],0.508 µM (active)
C[Si](Cn1cncn1)(c1ccc(F)cc1)c1ccc(F)cc1,outcome,[1],inactive
same,outcome,[14],inactive
same,outcome,[3],inactive
same,outcome,[4],inactive
same,AC50,[12],2.21 µM (active)
same,outcome,[8],inactive
same,outcome,[9],inactive
same,AC50,[5],32.4 µM (active)
same,AC50,[6],9.34 µM (active)
same,outcome,[10],inactive
same,AC50,[7],4.51 µM (active)
CNC(=O)ON=C(C)SC,outcome,[1],inactive
same,outcome,[3],inactive
same,outcome,[4],inactive
same,outcome,[8],inactive
same,outcome,[9],inactive
same,outcome,[5],inactive
same,AC50,[6],73.3 µM (active)
same,outcome,[10],inactive
same,outcome,[15],inactive
same,outcome,[7],inactive
C#CC(C)(C)NC(=O)c1cc(Cl)cc(Cl)c1,outcome,[2],inactive
same,outcome,[4],inactive
same,outcome,[9],inactive
same,AC50,[5],4.15 µM (active)
same,outcome,[6],inactive
same,outcome,[7],inactive
COc1cc(OC)nc(Sc2cccc(Cl)c2C(=O)O)n1,outcome,[2],inactive
same,outcome,[4],inactive
same,outcome,[8],inactive
same,outcome,[9],inactive
same,outcome,[5],inactive
same,outcome,[6],inactive
same,outcome,[10],inactive
same,outcome,[7],inactive
C[N+]1(C)CCCCC1,outcome,[1],inactive
same,outcome,[2],inactive
same,outcome,[3],inactive
same,outcome,[4],inactive
same,outcome,[8],inactive
same,outcome,[9],inactive
same,outcome,[5],inactive
same,outcome,[6],inactive
same,outcome,[13],inactive
same,outcome,[7],inactive
CCCCOC(=O)c1ccccc1C(=O)O,outcome,[2],inactive
same,outcome,[14],inactive
same,outcome,[4],inactive
same,outcome,[8],inactive
same,outcome,[5],inactive
same,outcome,[6],inactive
same,outcome,[13],inactive
same,outcome,[7],inactive
